# Measurements as given in PubChem BioAssay AID504339 (National Center for Advancing Translational Sciences (NCATS), 2011).
# About 17,000 (4.4%) of roughly 390,000 compounds were called active. About 8% were inconclusive and are not listed. The call rests on the fitted dose curve; in most records, active means well fitted inhibition curve with a large enough effect; inconclusive means small, poorly fitted or top-dose-only effect; inactive means no such curve, though single readings can be large or run the other way. Shown is part of a subset that was picked to be rich in actives. Entries that show only a call come without a potency.
# Target: Lysine-specific demethylase 4A (Homo sapiens) (UniProt O75164)
# Experiment: qHTS Assay for Inhibitors of JMJD2A-Tudor Domain; further: nearly all actives have a fitted effect of over 50% in size
# Settings: AlphaScreen JMJD2A-Tudor / H3K4me3 peptide binding; series mostly up to 114 µM
# Source text: JMJD2A is a jumonji-domain-containing lysine demethylase that uses Fe(II) together with 2-OG to effect oxidative demethylation of histones. Methylation is one of many […] modification that affect epigenetic transcription. […] It is proposed that the functions of JmjD2A binding to the histones, is to maintain marks after they are installed and to spread the modifications by […], establishing a self-propagating cycle for rapid methylation over a large area of chromatin. […] Thus, small molecule targeting of the JMJD2A-tudor domain interaction with its target methylhistone mark is expected to enable sophisticated experiments probing the fine regulatory pathways leading to selective demethylation of a given methyllysine locus based on the methylation state of adjacent histone marks. A quantitative high throughput AlphaScreen has been developed to identify small molecule inhibitors based on a protocol published by NCGC and SGC [4].
# Although AlphaScreen has significant advantages with its utility in a variety of epigenetic target assays, the primary screening data provided in this deposition should be used with caution due to the prevalence of screening artifacts. The top compound concentration tested was high (>100uM) in this assay, which increases number of actives and potential artifacts. An AlphaScreen counterscreen is highly recommended to be run against any putative actives to eliminate non-specific artifacts. Alternatively, one can use other AlphaScreen assays in PubChem to filter out promiscuous hits.
# [1] Lee, J. et al. Distinct binding modes specify the recognition of methylated histone H3K4 and H4K20 by JMJD2A-tudor. Nat Struct Mol Biol. 15(1); 109-11. 2008. PMID: 18084306
# [2] Yasgar, et al. Compound Management for Quantitative High-Throughput Screening. JALA. 2008 Apr;13(2):79-89. PMID: 18496600
# [3] Inglese, et al. Quantitative high-throughput screening: a titration-based approach that efficiently identifies biological activities in large chemical libraries. Proc Natl Acad Sci. 1;103(31):11473-8. 2006. PMID: 16864780
# [4] Quinn et al. A homogeneous method for investigation of methyl-dependent protein-protein interactions in epigenetics. Nucleic Acids Res., 38(2):e11. 2010. PMID: […]
# [5] Baell,Holloway. New substructure filters for removal of pan assay interference compounds (PAINS) from screening libraries and for their exclusion in bioassays. J Med Chem. 53(7):2719-40. 2010. PMID: 20131845
# NIH Molecular Libraries Probe Production Network [MLPCN]
# NIH Chemical Genomics Center [NCGC]
# Structural Genomics Consortium (SGC)
# To each well of a 1,536w plate, 2ul of JMJD2A-Tudor (final 100nM) and 1ul biotinylated histone peptide methylated at Lys4 [b-H3(1-18)K4me3] (final 50nM) were added in 1x PBS buffer, pH 7.4, containing 0.01% Tween-20, using a nanoliter dispenser. Formation of a protein-peptide complex proceeded at room temperature for 30 min. A Kalypsys pin-tool transferred 23nl of library compound solution in DMSO to each well. Following a 30 min incubation of the protein-peptide complex with compounds at room temperature, a mixture of 40 µg/mL each streptavidin-coated donor and nickel chelate acceptor AlphaScreen beads (final 10 µg/mL) was added in a 1ul dispense for a final volume of 4ul, followed by a brief centrifugation (1000 rpm, 1 min). Plates were incubated protected from the light for 20 min at room temperature. Microplates were then read on an EnVision multilabel plate reader using the 1,536 plate HTS AlphaScreen aperture (excitation time 80 ms, measurement time 240 ms).
# Potency means the concentration at half of the fitted maximal effect.
# Lysine-specific demethylase 4A (Homo sapiens), sequence (O75164 whole entry, looked up, the tested form may be a part): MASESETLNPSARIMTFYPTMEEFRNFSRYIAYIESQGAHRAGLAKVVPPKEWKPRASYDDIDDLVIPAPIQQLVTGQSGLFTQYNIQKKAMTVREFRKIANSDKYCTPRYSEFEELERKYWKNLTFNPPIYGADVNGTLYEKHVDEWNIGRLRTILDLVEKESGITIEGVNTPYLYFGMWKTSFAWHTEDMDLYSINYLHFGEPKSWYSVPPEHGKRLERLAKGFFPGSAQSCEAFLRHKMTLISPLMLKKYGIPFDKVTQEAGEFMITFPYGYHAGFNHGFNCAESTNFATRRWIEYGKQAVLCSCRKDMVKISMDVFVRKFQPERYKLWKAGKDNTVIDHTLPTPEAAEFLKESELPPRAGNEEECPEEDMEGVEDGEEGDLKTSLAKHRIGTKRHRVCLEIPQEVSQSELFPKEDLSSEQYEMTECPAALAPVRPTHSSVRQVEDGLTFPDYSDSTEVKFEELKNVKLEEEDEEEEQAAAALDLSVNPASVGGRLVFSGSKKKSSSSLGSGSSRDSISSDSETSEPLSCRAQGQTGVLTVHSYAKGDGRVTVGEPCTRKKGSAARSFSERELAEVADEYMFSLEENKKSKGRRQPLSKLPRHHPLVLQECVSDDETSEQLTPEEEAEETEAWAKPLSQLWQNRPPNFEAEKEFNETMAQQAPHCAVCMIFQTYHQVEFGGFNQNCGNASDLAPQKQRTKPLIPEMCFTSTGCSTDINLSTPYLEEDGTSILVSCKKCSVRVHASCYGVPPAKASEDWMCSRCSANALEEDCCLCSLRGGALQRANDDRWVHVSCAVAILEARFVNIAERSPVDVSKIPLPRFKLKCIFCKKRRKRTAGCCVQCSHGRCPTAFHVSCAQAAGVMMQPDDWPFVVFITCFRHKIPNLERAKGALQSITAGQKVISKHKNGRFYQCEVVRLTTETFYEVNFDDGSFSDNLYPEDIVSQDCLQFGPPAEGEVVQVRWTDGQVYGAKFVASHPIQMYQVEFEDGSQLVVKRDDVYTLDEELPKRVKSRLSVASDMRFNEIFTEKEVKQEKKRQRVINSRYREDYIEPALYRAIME
row,Compound,Potency
1,Cc1cnc(NC(=O)Cn2cnc3c2c(=O)n(C)c(=O)n3C)s1,inactive
2,CC(NC(=O)c1cc(Sc2ccc(F)cc2F)nc2ccccc12)c1ccccc1 (stereo not drawn),inactive
3,COc1ccc(CNC(=O)Cc2coc3ccc(C(C)C)cc23)cc1,inactive
4,CC(C)c1ccc(OCC(O)Cn2cnc3ccccc32)cc1 (stereo not drawn),inactive
5,COc1ccccc1CNc1nc2ccc(Cl)cc2n2cnnc12,inactive
6,CCC(C(=O)Nc1cccc(-c2nc3cccnc3s2)c1C)c1ccccc1 (stereo not drawn),inactive
7,CCOCCCNC(=O)c1ccc2nc(CCc3ccccc3)oc2c1,inactive
8,COc1ccccc1NC(=O)CN1C(=O)c2ccccc2Sc2ccc(C(=O)N3CCCC3)cc21,inactive
9,COc1ccccc1Nc1ncnc2c1oc1ccccc12,inactive
10,CCOC(=O)C1=C(CN2CCc3ccccc32)NC(=O)NC1c1cc(C)ccc1C (stereo not drawn),inactive
11,N#Cc1nc(/C=C/c2ccc(F)cc2)oc1NCc1ccc(F)cc1,inactive
12,O=C1CSC(=S)N1/N=C/c1ccc(O)c([N+](=O)[O-])c1,20 µM (active)
13,Cc1ccc(NC(=O)c2ccc(CSc3ncnc4nc[nH]c34)cc2)c(C)c1,inactive
14,c1ccc(-c2ccccc2OCCN2CCCCC2)cc1,8.91 µM (active)
15,COc1cc(NC(=O)Cn2nc(-c3ccc(C)c(C)c3)ccc2=O)cc(OC)c1,inactive
16,Cc1nc(COc2cccc(Cl)c2)sc1C(=O)/C=C/N(C)C,inactive
17,Oc1ccc2ccccc2c1N=Nc1nccs1,5.62 µM (active)
18,CCOc1ccc(CCNC(=O)c2ccc3c(c2)sc2nc(-c4ccc(F)cc4)cn23)cc1OCC,inactive
19,CN1CCN(C2(CNC(=O)COc3ccc(C(C)(C)C)cc3)CCCCC2)CC1,inactive
20,COc1ccc(CCNC(=O)c2ccc(-n3c(C)cc4c3CCCC4)cc2)cc1OC,inactive
21,CCOc1ccccc1NC(=O)Cn1c(=O)n(-c2cccc(C)c2)c(=O)c2c1c1cc(OC)ccc1n2C,inactive
22,CCOC(=O)NN1C(=O)c2ccccc2NC1c1cccc(O)c1 (stereo not drawn),inactive
23,Cc1ccccc1C(=O)Nc1sc2c(c1C(=O)N1CCC(C)CC1)CCCC2,inactive

row,Compound,Potency
1,O=C(NCCCN1CCOCC1)c1cc(-c2ccccc2F)no1,inactive
2,Cc1ccc(NC(=O)c2cc3cc(C)ccc3n2C)cc1,inactive
3,O=C(Cn1cncn1)N/N=C/c1c2ccccc2cc2ccccc12,inactive
4,COc1ccc(C2Nc3ccccc3C(=O)N2Cc2ccccc2)cc1Cn1nnc2ccccc21 (stereo not drawn),inactive
5,CN(C)c1ccc(C2N(C)C(=O)c3ccccc3N2C)cc1 (stereo not drawn),inactive
6,Cc1ccccc1NC(=O)CN1C(=O)C(C)(C)c2ccccc21,inactive
7,O=C(CC(NCc1cccnc1)C(=O)O)Nc1ccc(O)cc1 (stereo not drawn),25.1 µM (active)
8,CC(C)c1ccc(NS(=O)(=O)c2ccc3[nH]cc(C(=O)NC4CCCC4)c(=O)c3c2)cc1,inactive
9,COc1ccc(N2CCN(C(CNS(=O)(=O)c3ccc(C)cc3)c3ccccc3)CC2)cc1 (stereo not drawn),20 µM (active)
10,CCOC(=O)C[C@H]1c2ccc(C(F)(F)F)cc2S(=O)(=O)N1c1ccccc1,inactive
11,O=C(CSc1nc(-c2ccccc2)cs1)Nc1cccc([N+](=O)[O-])c1,inactive
12,Cc1cc(C(=O)Nc2cccc(C(F)(F)F)c2)c2c(C)nn(-c3cccc(F)c3)c2n1,inactive
13,O=C(Nc1nc(-c2ccco2)c(-c2ccco2)s1)c1ccco1,50.1 µM (active)
14,COc1ccc(OC)c(NC(=O)C2CCCN(S(=O)(=O)c3ccc4c(c3)CCCC(=O)N4)C2)c1 (stereo not drawn),inactive
15,COc1ccc(S(=O)(=O)NCc2ccc(C(=O)N(C)Cc3ccco3)cc2)cc1,inactive
16,C=CCn1c(COc2ccccc2C)nnc1SCC(=O)O,inactive
17,CCC1CCCCN1C(=S)Nc1ccc(C(C)=O)cc1 (stereo not drawn),inactive
18,COc1ccc(N2CCN(C(=O)C3CCN(S(=O)(=O)c4ccc(C)cc4)CC3)CC2)cc1,39.8 µM (active)
19,COC(=O)c1ccccc1S(=O)(=O)Nc1ccc(OC)cc1,inactive
20,CCCCNC(=O)CSc1nccn1Cc1ccccc1,inactive
21,CCOc1ccccc1NC(=O)Cn1nnc(C(=O)Nc2ccc(C)c(C)c2)c1N,inactive
22,O=[N+]([O-])c1ccccc1Nc1ccc(O)cc1,63.1 µM (active)
23,CC(=O)c1ccc(NC(c2ccc(F)cc2)c2nnc(-c3ccccc3)o2)cc1 (stereo not drawn),inactive

row,Compound,Potency
1,COc1ccc(NC(=O)c2ccc3oc(=O)c(S(=O)(=O)c4ccc(F)cc4)cc3c2)c(OC)c1,inactive
2,Cc1csc(NC(=O)CN2CCCCCC2)n1,1.58 µM (active)
3,O=S(=O)(c1ccc2c(c1)OCCO2)N1CCN(S(=O)(=O)c2cc(F)ccc2F)CC1,inactive
4,CCC(=O)Nc1c(C(=O)N2CCN(c3ccc(F)cc3)CC2)oc2ccccc12,inactive
5,CCOc1ccc(Nc2nc(Cl)nc(N3CCN(c4ccc(OC)cc4)CC3)n2)cc1,44.7 µM (active)
6,Clc1ccccc1-c1cc(COc2ccc3ccccc3c2)no1,inactive
7,CCOc1cc(C(=O)Nc2nnc3n2CCS3)cc(OCC)c1OCC,inactive
8,O=C(CN1C(=O)COc2ccc(S(=O)(=O)N3CCCCCC3)cc21)N1CCN(c2cccc(C(F)(F)F)c2)CC1,inactive
9,CCC(=O)N1c2ccccc2CC1C(=O)N1CCN(c2cccc(OC)c2)CC1 (stereo not drawn),inactive
10,CCc1c(C)[nH]c(=S)c(C#N)c1C,3.98 µM (active)
11,CCOc1ccccc1NC(=S)N1CCN(c2cccc(C)c2C)CC1,inactive
12,COc1ccccc1-c1noc(-c2ccc(NCc3ccccc3)c([N+](=O)[O-])c2)n1,inactive
13,CCCn1c(NCc2ccccc2F)nc2ccccc21,inactive
14,Cc1ccc(S(=O)(=O)N2CCOCC2)cc1C(=O)Nc1ccccc1N1CCCC1,inactive
15,CC(C)CC(=O)N1CCC(O)(CS(=O)(=O)Cc2ccccc2)CC1,inactive
16,COc1ccccc1-c1nnc(NC(=O)c2cccc(N3C(=O)CCC3=O)c2)o1,35.5 µM (active)
17,CCc1ccc(NC(=O)c2cc(S(=O)(=O)N3CCCC(C)C3)cn2C)cc1 (stereo not drawn),inactive
18,Cc1nc(CNc2ncnc3ccc(-c4ccc5c(c4)OCO5)cc23)cs1,79.4 µM (active)
19,O=C(CSCc1cnn(-c2ccccc2)c1-n1cccc1)NCc1ccc(Cl)cc1,inactive
20,CCC1(C)Cc2c(sc3[nH]c(=S)n(Cc4ccccc4)c(=O)c23)CO1 (stereo not drawn),inactive
21,CCc1ccc(OCC(=O)N(Cc2ccccc2)C2CCS(=O)(=O)C2)cc1 (stereo not drawn),inactive
22,O=c1cc(CCl)nc2scc(-c3ccccc3)n12,inactive
